Assay results as given in PubChem BioAssay (Tox21).
Inconclusive results are not listed. Active and inactive are the calls of the source. Unless noted, calls follow the shape of the dose curve; as a rule, active = well fitted curve in the direction sought with a large enough effect in the repeat runs; inconclusive = weak or mixed curves; inactive = no such curve, though single readings can be large; an effect the other way counts as inactive or inconclusive.

How the values were obtained:
[1] = qHTS assay to identify small molecule agonists of the androgen receptor (AR) signaling pathway in the presence of an antagonist - cell viability counter screen (AID 1259379);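 also: MDA-kb2 human breast cancer cells carrying an MMTV luciferase reporter; series mostly up to about 92 µM; nearly all actives have a fitted effect of over 25% in size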
Outline: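 Cells: MDA-kb2 (MMTV-luc, AR and GR elements), 3,000/well, 5 hr settle. Added: nilutamide 3.0uM final, then compounds (15 conc.). Incubation: 16 hr, 37C, no CO2. Read-out: CellTiter-Fluor, 1 hr, fluorescence.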

[2] = qHTS assay to identify small molecule agonists of the estrogen receptor beta (ER-beta) signaling pathway - cell viability counter screen (AID 1259380); also: nearly all actives have a fitted effect of over 30% in size
Outline: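 HEK293T ER-beta-UAS-bla; 2% CS-FBS; 6 hr pre-plate, 16 hr cpd at 37C/5% CO2; LiveBLAzer read first, then CellTiter-Glo 30 min RT, luminescence.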

[3] = qHTS assay to identify small molecule antagonists of the estrogen receptor beta (ER-beta) signaling pathway - cell viability counter screen (AID 1259382);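 also: HEK293T cells carrying ER-beta-UAS-bla reporter stimulated with estradiol; series mostly up to about 92 µM; nearly all actives have a fitted effect of over 55% in size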
Outline: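 Cells: ER-beta-UAS-bla HEK293T, 2,000/well, 2% CS-FBS, 6 hr settle. Cpd + E2 (1nM final), 16 hr, 37C/5% CO2. Bla FRET substrate 2 hr RT, then CellTiter-Glo 30 min RT, luminescence.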

[4] = qHTS assay to identify small molecule agonists or antagonists of the thyroid stimulating hormone receptor (TSHR) signaling pathway - wild type cell line counter screen (AID 1259384; calls by dose curve)
Outline: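 Wild-type HEK293 cells were plated 18 h at 37 C/5% CO2, pin-dosed with compound plus Ro20-1724 medium, held 30 min at room temperature, then given cAMP-d2 and anti-cAMP-cryptate; fluorescence was read after 1 h. Fifteen concentrations, triplicate.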

[5] = target: Thyrotropin receptor (Homo sapiens) (UniProt P16473); test: qHTS assay to identify small molecule antagonists of the thyroid stimulating hormone receptor (TSHR) signaling pathway (AID 1259385; calls by dose curve; also: nearly all actives have a fitted effect of over 20% in size)
Sequence of Thyrotropin receptor (Homo sapiens) (P16473 whole entry, looked up): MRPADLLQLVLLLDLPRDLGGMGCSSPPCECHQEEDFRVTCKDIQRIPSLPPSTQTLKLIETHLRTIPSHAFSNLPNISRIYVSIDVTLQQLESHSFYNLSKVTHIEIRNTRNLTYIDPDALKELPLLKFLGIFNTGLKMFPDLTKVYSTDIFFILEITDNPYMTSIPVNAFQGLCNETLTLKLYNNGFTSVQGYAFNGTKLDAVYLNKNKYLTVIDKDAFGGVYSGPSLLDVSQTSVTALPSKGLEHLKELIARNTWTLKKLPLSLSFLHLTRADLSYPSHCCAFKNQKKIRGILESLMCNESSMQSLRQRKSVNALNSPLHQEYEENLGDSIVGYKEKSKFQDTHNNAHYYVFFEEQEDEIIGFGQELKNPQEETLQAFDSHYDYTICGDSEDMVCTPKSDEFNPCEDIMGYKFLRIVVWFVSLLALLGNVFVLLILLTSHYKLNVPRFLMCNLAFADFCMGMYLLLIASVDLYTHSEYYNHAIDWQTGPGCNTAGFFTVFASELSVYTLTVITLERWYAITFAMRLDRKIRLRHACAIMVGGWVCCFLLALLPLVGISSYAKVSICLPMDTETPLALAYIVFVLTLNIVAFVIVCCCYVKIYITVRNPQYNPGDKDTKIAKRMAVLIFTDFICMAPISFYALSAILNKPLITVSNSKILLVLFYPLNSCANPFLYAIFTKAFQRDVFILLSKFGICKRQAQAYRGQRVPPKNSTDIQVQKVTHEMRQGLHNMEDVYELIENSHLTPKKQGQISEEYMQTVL
Outline: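 TSHR-HEK293 cells were plated and held 18 h at 37C/5% CO2, then given compound plus Ro20-1724 and stimulated with TSH at 1.5 ng/mL final. After 30 min at room temperature, cAMP was detected with cAMP-d2/anti-cAMP-cryptate (1 h) by fluorescence.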

[6] = qHTS assay to identify small molecule agonists of the estrogen receptor alpha (ER-alpha) signaling pathway in the presence of an antagonist - cell viability counter screen (AID 1259386);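 also: cells exposed to compounds for 22 h at 37 °C before the viability read; nearly all actives have a fitted effect of over 30% in size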; also: potency is read from the fitted curve at half-maximal effect; as to activity change, negative = cytotoxicity: series mostly up to about 92 µM
Outline: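 VM7Luc4E2, stripped-serum pre-culture 5 d; 24hr plating; +ICI-182,780 10.0nM final; cpds 15 conc, 22hr, 37C/5% CO2; CellTiter-Fluor added at 21hr, fluorescence 1hr later.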

[7] = target: Progesterone receptor (Homo sapiens) (UniProt P06401); test: qHTS assay to identify small molecule agonists of the progesterone receptor (PR) signaling pathway (AID 1346784; calls by dose curve; also: nearly all actives have a fitted effect of over 30% in size; also: potency is read from the fitted curve at half-maximal effect)
Sequence of Progesterone receptor (Homo sapiens) (P06401 whole entry, looked up): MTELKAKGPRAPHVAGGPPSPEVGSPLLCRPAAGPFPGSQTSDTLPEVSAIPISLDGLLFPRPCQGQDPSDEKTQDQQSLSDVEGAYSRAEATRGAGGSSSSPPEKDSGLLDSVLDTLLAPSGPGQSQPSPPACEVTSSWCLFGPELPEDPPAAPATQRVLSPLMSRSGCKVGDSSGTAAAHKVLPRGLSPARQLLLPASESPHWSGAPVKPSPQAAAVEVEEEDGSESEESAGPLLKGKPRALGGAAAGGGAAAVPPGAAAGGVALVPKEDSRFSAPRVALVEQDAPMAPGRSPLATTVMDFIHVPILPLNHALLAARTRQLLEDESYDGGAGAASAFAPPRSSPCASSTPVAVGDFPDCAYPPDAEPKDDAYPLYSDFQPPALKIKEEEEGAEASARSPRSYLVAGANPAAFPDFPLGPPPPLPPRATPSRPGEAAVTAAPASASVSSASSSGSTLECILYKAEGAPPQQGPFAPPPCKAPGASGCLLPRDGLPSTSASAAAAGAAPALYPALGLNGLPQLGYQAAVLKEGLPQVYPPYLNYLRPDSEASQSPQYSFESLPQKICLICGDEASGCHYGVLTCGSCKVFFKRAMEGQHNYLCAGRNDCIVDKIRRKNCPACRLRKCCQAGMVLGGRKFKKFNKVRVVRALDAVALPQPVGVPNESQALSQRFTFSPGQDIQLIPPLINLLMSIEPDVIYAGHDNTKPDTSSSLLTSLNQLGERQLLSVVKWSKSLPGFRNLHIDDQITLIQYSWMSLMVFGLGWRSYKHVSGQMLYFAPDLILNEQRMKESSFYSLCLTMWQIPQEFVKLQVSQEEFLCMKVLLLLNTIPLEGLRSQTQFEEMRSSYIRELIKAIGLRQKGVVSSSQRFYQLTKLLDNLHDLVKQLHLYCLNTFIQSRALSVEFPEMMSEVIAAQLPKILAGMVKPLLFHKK
Outline: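 Agonist qHTS: compounds pinned onto 3,000 PR-UAS-bla HEK 293T cells per well in charcoal-stripped serum medium, 16hr at 37C, then beta-lactamase activity measured by LiveBLAzer FRET fluorescence after 2 hours at room temperature.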

[8] = target: Estrogen receptor (Homo sapiens) (UniProt P03372); test: qHTS assay to identify small molecule agonists of the estrogen receptor alpha (ER-alpha) signaling pathway in the presence of an antagonist (AID 1259383; calls by dose curve; also: top concentration of the series differs between compounds; nearly all actives have a fitted effect of over 15% in size)
Sequence of Estrogen receptor (Homo sapiens) (P03372 whole entry, looked up): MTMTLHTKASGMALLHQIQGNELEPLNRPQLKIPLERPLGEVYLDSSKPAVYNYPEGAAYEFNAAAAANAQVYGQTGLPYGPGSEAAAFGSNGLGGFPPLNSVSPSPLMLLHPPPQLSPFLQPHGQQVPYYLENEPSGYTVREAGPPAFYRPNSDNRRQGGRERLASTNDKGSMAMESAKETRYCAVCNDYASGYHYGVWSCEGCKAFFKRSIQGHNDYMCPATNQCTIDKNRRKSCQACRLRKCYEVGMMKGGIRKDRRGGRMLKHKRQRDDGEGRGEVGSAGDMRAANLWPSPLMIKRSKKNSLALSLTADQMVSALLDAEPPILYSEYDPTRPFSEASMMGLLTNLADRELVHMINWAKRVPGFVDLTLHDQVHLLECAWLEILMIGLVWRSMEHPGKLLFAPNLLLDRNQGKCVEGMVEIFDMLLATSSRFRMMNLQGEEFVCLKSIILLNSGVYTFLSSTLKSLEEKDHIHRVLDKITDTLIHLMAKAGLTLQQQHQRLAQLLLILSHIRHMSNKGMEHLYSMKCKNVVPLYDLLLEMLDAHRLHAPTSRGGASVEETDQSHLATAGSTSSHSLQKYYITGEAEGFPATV
Outline: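 VM7Luc4E2, endog. ER-alpha + 4×ERE-luc; charcoal-stripped FBS, phenol red-free, 5 d; 24hr plating; +10.0nM ICI-182,780 (final); cpds 15 conc, 22hr, 37C/5% CO2; ONE-Glo luminescence.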

[9] = target: Androgen receptor (Homo sapiens) (UniProt P10275); test: qHTS assay to identify small molecule agonists of the androgen receptor (AR) signaling pathway in the presence of an antagonist (AID 1259381; calls by dose curve; also: nearly all actives have a fitted effect of over 15% in size; also: potency is read from the fitted curve at half-maximal effect)
Sequence of Androgen receptor (Homo sapiens) (P10275 whole entry, looked up): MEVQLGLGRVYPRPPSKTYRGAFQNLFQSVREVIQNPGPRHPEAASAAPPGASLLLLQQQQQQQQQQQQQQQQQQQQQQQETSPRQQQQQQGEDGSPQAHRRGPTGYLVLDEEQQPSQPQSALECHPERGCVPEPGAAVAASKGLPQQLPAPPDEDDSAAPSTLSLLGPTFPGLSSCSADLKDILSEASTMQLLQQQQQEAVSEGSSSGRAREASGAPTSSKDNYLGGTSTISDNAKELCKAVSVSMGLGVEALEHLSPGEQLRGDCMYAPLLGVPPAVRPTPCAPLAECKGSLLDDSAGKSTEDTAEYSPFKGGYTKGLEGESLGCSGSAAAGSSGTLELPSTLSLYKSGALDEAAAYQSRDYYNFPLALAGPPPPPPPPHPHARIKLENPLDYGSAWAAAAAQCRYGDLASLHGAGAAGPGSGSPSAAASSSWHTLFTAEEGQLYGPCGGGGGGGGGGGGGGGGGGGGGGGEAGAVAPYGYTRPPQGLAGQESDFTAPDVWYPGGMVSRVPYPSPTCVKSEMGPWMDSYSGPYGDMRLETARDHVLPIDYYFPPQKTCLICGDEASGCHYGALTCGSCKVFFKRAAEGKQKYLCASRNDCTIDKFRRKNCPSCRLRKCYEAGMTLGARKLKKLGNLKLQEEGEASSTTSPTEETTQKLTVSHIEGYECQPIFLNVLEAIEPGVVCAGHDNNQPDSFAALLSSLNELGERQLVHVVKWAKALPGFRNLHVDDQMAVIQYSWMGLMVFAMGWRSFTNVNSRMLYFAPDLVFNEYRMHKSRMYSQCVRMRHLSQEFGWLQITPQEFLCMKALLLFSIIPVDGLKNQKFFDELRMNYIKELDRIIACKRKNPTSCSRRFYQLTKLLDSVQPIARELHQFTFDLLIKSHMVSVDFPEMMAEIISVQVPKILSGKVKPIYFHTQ
Outline: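 MDA-kb2 cells, 3,000/well, rested 5hr at 37C/0% CO2 → nilutamide 3.0uM final or buffer → compounds, 15 conc. → 16hr at 37C → ONE-Glo, 30min RT → luminescence.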
% is scaled to controls: 0 for no effect and ±100 for the full control effect.

O=S(=O)(O)c1cccc2c(S(=O)(=O)O)cccc12
inactive: Potency [1] | Potency [2] | outcome [3] | outcome [4] | outcome [5] | Potency [6]

NC(=O)N[C@@H](CCC(=O)O)C(=O)O
inactive: Potency [1] | Potency [2] | outcome [3] | outcome [4] | outcome [5] | Potency [6] | Potency [7]

C[N+](C)(C)CCCCCCCCCC[N+](C)(C)C
inactive: Potency [1] | outcome [3] | outcome [8] | outcome [4] | outcome [5] | Potency [6]

COc1cc(C)nc(-n2nc(C)cc2OC)n1
inactive: Potency [1] | Potency [2] | outcome [3] | outcome [4] | outcome [5] | Potency [6]

COc1cccc(OC)c1C(=O)N[C@@H]1C(=O)N2[C@@H]1SC(C)(C)[C@@H]2C(=O)O
inactive: Potency [1] | Potency [2] | outcome [3] | outcome [4] | outcome [5] | Potency [6] | Potency [7]

O=C1c2ccccc2C(=O)c2cc(O)ccc21
inactive: Potency [2] | outcome [3] | outcome [4] | Potency [7]
active: Potency [6] 27300 nM

CCCC(=O)O[C@]1(C(=O)CC)CC[C@H]2[C@@H]3CCC4=CC(=O)CC[C@]4(C)[C@H]3[C@@H](O)C[C@@]21C
active: Potency [9] 13.3 nM | Potency [7] 7.5 nM
inactive: Potency [1] | outcome [3] | outcome [8] | Potency [6]

Cc1ccccc1N=C(N)N=C(N)N
inactive: Potency [1] | Potency [2] | outcome [3] | outcome [4] | outcome [5] | Potency [6]

CC(C)[C@H]1CC[C@@H](C)CC1=O
inactive: Potency [1] | Potency [2] | outcome [3] | outcome [4] | outcome [5] | Potency [6] | Potency [7]

CC(C)COC(=O)c1ccc(N)cc1
inactive: Potency [1] | Potency [2] | outcome [3] | outcome [4] | outcome [5] | Potency [6] | Potency [7]

CCN[C@@H]1C[C@H](N)[C@@H](OC2OC(CN)=CCC2N)[C@H](O)[C@H]1O[C@H]1OC[C@](C)(O)[C@H](NC)[C@H]1O (some centres undefined)
inactive: activity change, negative = cytotoxicity [1] 0.828% [at 0.35 µM] | activity change, negative = cytotoxicity [2] 6.54% [at 0.349 µM] | activity change, negative = cytotoxicity [3] 16.4% [at 0.349 µM] | activity change, negative = cytotoxicity [6] 7.38% [at 0.349 µM] | activation [7] 0.0091% [at 0.349 µM]

[Ca+2]
inactive: Potency [1] | Potency [2] | outcome [3] | outcome [4] | outcome [5] | Potency [6] | Potency [7]

CC(C)C[C@@H](N)C(=O)O
inactive: activity change, negative = cytotoxicity [1] 0.366% [at 19 µM] | activity change, negative = cytotoxicity [2] 2.37% [at 19 µM] | activity change, negative = cytotoxicity [3] 1.92% [at 19 µM] | cAMP activity change [4] 1.68% [at 18.9 µM] | activity change, negative = inhibition [5] 2.7% [at 19 µM] | activity change, negative = cytotoxicity [6] 2.39% [at 19 µM] | activation [7] -1.5% [at 19 µM]

COc1ccnc(CS(=O)c2nc3cc(OC(F)F)ccc3[nH]2)c1OC (centres undefined)
inactive: Potency [1] | outcome [3] | outcome [8] | outcome [4] | outcome [5] | Potency [6] | Potency [7]

CCN(Cc1ccccc1)c1ccccc1
inactive: Potency [9] | outcome [3] | outcome [8] | outcome [4] | Potency [6]

Nc1ccccn1
inactive: Potency [1] | Potency [2] | outcome [3] | outcome [4] | outcome [5]
